This is a sample that favours compounds with a hit; in the whole collection about 4% have one here.
NLRP3 yeast inh: NALP3 inflammasome inhibitors in reconstituted yeast, primary screen, luminescence, uHTS | Yeast reconstituted NLRP3/ASC/caspase-1, beta-gal luminescence, 24 h | inhibition, % at 10 µM | 330,000 compounds, 0.39% hits | AID 2825, 2010;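 active means inhibition of 50% or more; inactive means inhibition below 50%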
NALP1 inh: NALP1 inflammasome inhibitors in reconstituted yeast, colorimetric, S. cerevisiae, triplicate retest | inhibition, % at 10 µM | 280,000 compounds, 0.61% hits | S. cerevisiae NALP1/ASC/caspase-1 growth, X-gal OD620, 72 h; in the data active means inhibition mostly above about 24%, no sharp cut-off; inactive means mostly below about 32%
tim10-1 inh: growth inhibitors of tim10-1 mutant yeast, primary screen, luminescence, uHTS; S. cerevisiae tim10-1 ts strain growth, BacTiter-Glo, 24 h; inhibition, % at 20 µM; 330,000 compounds, 2.2% hits; AID 463190, 2010;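 active means inhibition of at least 40%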;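 further: mutant grown at 25 °C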
TIM10 inh: growth inhibitors of isogenic TIM10 control yeast, primary screen, counter-screen for tim10-1 yeast inhibitor project, luminescence, uHTS. S. cerevisiae TIM10 strain growth, BacTiter-Glo luminescence, 24 h. inhibition, % at 10 µM. 330,000 compounds, 1.4% hits. AID 463195, 2010;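 active means inhibition of 40% or more at the single tested concentration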;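 further: wild-type TIM10 isogenic control strain grown at permissive 25 °C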
tim23-1 inh: growth inhibitors of tim23-1 mutant yeast, primary screen, luminescence, uHTS. AID 463212, 2010. S. cerevisiae tim23-1 growth, BacTiter-Glo luminescence, 24 h. 330,000 compounds, 1.3% hits. inhibition, % at 20 µM;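 active means growth inhibition of the mutant yeast at or above 50%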;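 further: temperature-sensitive mutant grown at 25 °C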
tim23-1 conf: tim23-1 mutant yeast growth inhibitors, confirmation, luminescence, single concentration | 4,400 compounds, 83% hits | inhibition, % at 20 µM | shares compounds with tim23-1 inh | S. cerevisiae tim23-1 growth, BacTiter-Glo luminescence, 24 h | AID 463218, 2010;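 active means inhibition above about 39% in either of two replicate wells at 20 µM, limit read from the data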;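 further: temperature-sensitive tim23-1 mutant grown at 25 °C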
A number is an active result; - = inactive; . = not tested or not shown.

SMILES	NLRP3 yeast inh	NALP1 inh	tim10-1 inh	TIM10 inh	tim23-1 inh	tim23-1 conf
Cc1ccc(C(=O)Nc2cccc3ccccc23)o1	-	.	-	-	-	.
CCc1[nH]nc2c1C(c1ccsc1)C(C#N)=C(N)O2 (stereo not drawn)	-	-	-	-	-	.
C[C@H](CO)N1C[C@H](C)[C@@H](CN(C)S(=O)(=O)c2ccccc2)Oc2c(NC(=O)Nc3ccc4c(c3)OCO4)cccc2C1=O	-	.	-	-	-	.
COc1ccc(C(=O)NCC(C)C)c(OC)c1	-	-	-	-	72.4	-
O=C(NC(=S)NCCc1ccccc1)c1cccc(Cl)c1	-	-	-	-	52	46
COc1cc(Cl)c(C)cc1Nc1ncccn1	-	-	-	-	-	.
N#Cc1ccc(OCC(=O)Nc2ccc3[nH]c(=O)[nH]c3c2)cc1	-	.	-	-	-	.
COC(=O)[C@]1(Cc2ccccc2)N[C@H](CN(C)S(=O)(=O)c2ccc(-c3ccccc3)cc2)[C@@H]2C(=O)N(C)C(=O)[C@@H]21	-	.	-	-	-	.
C=CCOc1ccc(/C=C2\SC(=S)N(NS(=O)(=O)c3ccccc3)C2=O)cc1	-	-	-	-	60.4	55.7
COc1ccccc1C1CC(=O)Oc2cc(C)c(Br)c(C)c21 (stereo not drawn)	.	.	-	-	60.3	42.0
CC1(C(=O)NC(=S)NNC(=O)c2ccncc2)CCCCC1	-	-	-	-	-	.
C/C(=N\NC(=S)NC1CCCCC1)c1ccc(C#N)cc1	-	-	-	-	-	.
COc1ccc(OCC(=O)N2CCCC(CO)(CCOc3ccccc3)C2)cc1 (stereo not drawn)	-	-	-	-	-	.
O=C(Nc1ccc2ccccc2c1)c1ccc(Br)o1	-	-	-	-	56	52
O=c1[nH]cnc2c1C(c1ccccc1)c1c(nc[nH]c1=O)O2	-	-	-	-	-	.
Cc1cccc(-c2cc3nc4c(c(N5CCOCC5)n3n2)CCCC4)c1	-	-	-	-	58	47
CCc1oc2ccccc2c1C(=O)c1cc(Br)c(O)c(Br)c1	-	-	-	-	56	-
N#Cc1ccccc1NS(=O)(=O)c1cc2c3c(c1)CCN3C(=O)CC2	-	.	-	-	-	.
O=C(N/N=C/c1cccc(F)c1)c1csc2c1CCCC2	-	-	-	-	63	62
O=C(Nc1ccc(Cl)cc1)Nc1ccccc1Sc1ncc([N+](=O)[O-])s1	-	.	-	-	53.6	71.7
CCCCNc1c(-c2ccc(OC)c(SC(C)CC)c2)nc2ccc(C)cn12 (stereo not drawn)	-	.	-	-	54	41
CC(=O)Oc1ccc(/C=C2/CCc3ccccc3C2=O)cc1	-	-	-	-	60.0	51.4
CCCOc1cccc(C(=O)N/N=C/c2coc3ccccc3c2=O)c1	-	-	-	-	55.5	47.2
Cc1ccc(O)c(C(=O)c2cnn(C(=O)Cc3csc(C)n3)c2)c1	-	-	-	-	59	57
Cc1ccc(-c2nnc(N3CCCCC3)c3ccccc23)cc1	-	-	-	-	54	53
SMILES	NLRP3 yeast inh	NALP1 inh	tim10-1 inh	TIM10 inh	tim23-1 inh	tim23-1 conf
CCn1ccnc1CN(C)C(=O)C1CCC(=O)N(Cc2cccc(F)c2)C1 (stereo not drawn)	-	-	-	-	-	.
O=C(NC(=S)NCc1ccco1)c1ccc(Br)cc1	-	-	-	-	56	45
C=CCn1cccc(C(=O)Nc2ccc(OC)cc2)c1=O	-	-	-	-	95.5	-
N/C(Cc1ccc([N+](=O)[O-])cc1)=N\OC(=O)COc1ccccc1Cl	-	-	-	-	-	.
CCOc1ccc(C(=O)C2CCN(C(=O)c3ccc([N+](=O)[O-])cc3)CC2)cc1	-	-	-	-	-	.
COc1cc(/C=C/c2ccc3cccc(O)c3n2)ccc1O	-	-	-	-	52.0	66.2
CN(C)S(=O)(=O)c1ccc2nc(NC(=O)c3cccs3)sc2c1	-	-	-	-	-	.
CN1CCN(/N=C/c2ccc(N(C)c3ccccc3)cc2)CC1	-	-	-	-	-	.
O=C(COC(=O)CSc1ccc(Cl)cc1)NCCc1ccccc1	-	.	-	-	-	.
O=C(COC(=O)C12CC3CC(CC(C3)C1)C2)NCCc1ccccc1	-	-	-	-	-	.
Cc1sc2ncnc(SCC(=O)N3c4ccccc4Sc4ccc(Cl)cc43)c2c1C	-	-	-	-	-	.
CCOC(=O)C1CCN(C(=O)c2cc3cc4ccc(C)cc4nc3o2)CC1	-	-	-	-	58.2	58.7
COC(=O)[C@H](CC(C)C)N1Cc2cc(OC)cc(OC)c2-c2ccccc2S1(=O)=O	.	.	-	-	50.4	-
Oc1ccc(N=Nc2ccccc2)cc1	-	-	-	-	55	47
Cc1c(C(=O)NCc2nnc(-c3ccccc3)o2)oc2c(F)cccc12	-	-	-	-	-	.
O=C(OCC(=O)N1CCc2ccccc21)c1c2c(nc3ccccc13)CCCC2	-	-	-	-	-	.
OC[C@@H]1[C@@H](c2ccc(Cl)cc2)C(c2ccccc2)=NN1c1ccccc1	.	.	-	-	53	-
O=C(Nc1ccc(Cl)cc1F)C1CC(=O)N(Cc2ccco2)C1 (stereo not drawn)	-	.	-	-	-	.
CC(C)(C)c1ccc(O)c(N=Cc2cc(Br)ccc2O)c1	-	-	-	-	69	-
Cc1c(Cl)cccc1NCC(=O)Nc1ccc(Cl)cc1F	-	-	-	-	54	42
CCCCCCSC1=C(C#N)C(c2ccccc2)CC(=O)N1 (stereo not drawn)	-	-	-	-	51	46
O=C(/C=C\N1CCOCC1)c1ccc(Br)cc1	-	-	-	-	-	.
C=CCC1Cc2c(Br)cccc2C(CC=C)N1 (stereo not drawn)	-	-	-	-	53	46
CC(=O)Nc1ccc(OS(=O)(=O)c2cc(Cl)ccc2C)cc1	-	-	-	-	52	46
COc1ccccc1-c1sc2ccccc2c1-c1ccc(O)cc1	-	.	-	-	55	-
C=CCc1cccc(/C=N/NC(=O)CNc2cccc3ccccc23)c1O	-	-	-	-	57	73
Cc1ccc(CNC(=O)C(=O)NCC2CCCN2S(=O)(=O)c2cc(C)ccc2C)cc1 (stereo not drawn)	-	.	-	-	-	.
O=C1C=C(c2cccc(Cl)c2O)C[C@@H](c2ccc3c(c2)OCO3)C1	-	.	-	-	67	54

Screening data (PubChem)
